Assay [1] is described as follows: NCI Yeast Anticancer Drug Screen. Data for the rad50 strain (AID 155).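 Note: 0% = growth of vehicle-only cultures of the same strain.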 The following applies: S. cerevisiae rad50 strain growth inhibition; at 50.0 µM; hits give high values. A digest of the protocol: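 Growth of the mutant yeast was measured after compound exposure and referenced to vehicle-treated cultures.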
Assay [2] in a line: NCI Yeast Anticancer Drug Screen. Data for the mec2-1 strain (AID 157). The settings on record: S. cerevisiae mec2-1 strain, at 50.0 µM, hits give high values. A digest of the protocol:
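Using mec2-1 yeast: add compound, measure growth, express inhibition versus vehicle-treated cultures.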

Assay [3] is described as follows: NCI Yeast Anticancer Drug Screen. Data for the sgs1 mgt1 strain (AID 161).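 Note: 0% = growth of cultures given vehicle only.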 The settings on record: S. cerevisiae sgs1 mgt1 strain, at 50.0 µM, hits give high values. A digest of the protocol:
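Compounds are added to genetically altered yeast, and growth is compared with cultures given vehicle alone to give percent inhibition.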

Assay [4] can be described thus: NCI Yeast Anticancer Drug Screen. Data for the cln2 rad14 strain (AID 165).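 Note: 0% = growth equal to vehicle treated cultures.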 The settings on record: S. cerevisiae cln2 rad14 strain, at 50.0 µM, hits give high values. An outline of the steps:
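Yeast strain cln2 rad14, bearing defects in cell cycle control and DNA repair, serves as the test system; values reflect growth inhibition compared with vehicle.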

Assay [5] is described as follows: NCI Yeast Anticancer Drug Screen. Data for the bub3 strain (AID 167). The following applies: S. cerevisiae bub3 mutant strain, at 50.0 µM, hits give high values. An outline of the steps: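 Whole-cell yeast assay. The mutant strain was incubated with compounds, and growth inhibition was determined by comparison with vehicle-treated cells.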
Assay [6] in a line: NCI Yeast Anticancer Drug Screen. Data for the mlh1 rad18 strain (AID 175). The following applies: S. cerevisiae mlh1 rad18 strain growth inhibition; at 50.0 µM; hits give high values. An outline of the steps: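 Steps: expose repair-defective yeast to compound; measure growth; express inhibition against vehicle-treated controls.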

Compounds without any hit were thinned out: in the full panel of roughly 79,000, 15% have a hit. Values without a mark were called inactive. Calls of active or inactive are those of the source. Cut-off read from the data, not from the text of the source: active = growth inhibition above about 70%; inactive = the rest.

Regarding `COC(=O)C(=[N+]=[N-])C(=O)c1ccccc1[N+](=O)[O-]`, the growth inhibition was 30.5% in assay [1]; 27.4% in assay [2]; 15.8% in assay [3]; 18.5% in assay [4]; 6.9% in assay [5]; 14.5% in assay [6].
In the case of `O=C(COCC(=O)N/N=C/c1ccc(O)cc1)N/N=C/c1ccc(O)cc1`, the growth inhibition was -10.4% in assay [1]; 22.2% in assay [2]; 31.8% in assay [3]; -11.9% in assay [4]; 18.1% in assay [5]; 26.3% in assay [6].
As for `COc1ccc(CC2COC(=O)[C@@H]2Cc2ccc(O)cc2)cc1OC` (stereo not given in full), the growth inhibition in assay [1] was -32.9%; in assay [2], -43.5%; in assay [3], -14.1%; in assay [4] it was -2.85%; in assay [5], 4%; in assay [6] it was -7.55%.
As to `CCOC(=O)C1C=C1C(C)(C)O` (stereo not given), the growth inhibition in assay [1] was -15.4%; in assay [2], 9.3%; in assay [3], -13.1%; in assay [4], 1%; in assay [5], 3.9%; in assay [6], -32.9%.
For the compound `CNC(=O)OCc1c(COC(=O)NC)c(-c2ccc(C(C)(C)C)cc2)n(C)c1C`, the growth inhibition in assay [1] is 3.45%; in assay [2], 12.9%; in assay [3], 5.5%; in assay [4], -2.75%; in assay [5], 15.8%; in assay [6], 22.1%.
On to `COC(=O)c1ccc2c(c1)CC1(C2)Cc2cc3c(cc2C1=O)CCC3` (stereo not given), for which the growth inhibition in assay [1] is -3.35%; in assay [2], -37.8%; in assay [3], -0.5%; in assay [4] it was -3.15%; in assay [5] it was 14.3%; in assay [6], -5.3%.
In the case of `ClC1C2c3ccccc3C1C1C2C2(c3ccccc3)OC1(c1ccccc1)c1ccccc12` (stereo not given), the growth inhibition in assay [1] was 12.7%; in assay [2], 1.65%; in assay [3], -3.2%; in assay [4], -60.1%; in assay [5] it was -2%; in assay [6], 0.2%.
Take `Cc1ccc(-c2nnc(C)o2)cc1`: the growth inhibition is 5.55% in assay [1]; -6.65% in assay [2]; -7.85% in assay [3]; -35.6% in assay [4]; 13.3% in assay [5]; 6.2% in assay [6].
Turning to `CCCCc1c[nH]c(=O)[nH]c1=O`, the growth inhibition was 4.55% in assay [1]; 5.05% in assay [2]; -8.4% in assay [3]; -34.6% in assay [4]; -12.6% in assay [5]; 5.7% in assay [6].
As to `O=c1[nH]nc(S(=O)(=O)c2ccccc2)c(=O)[nH]1`, the growth inhibition in assay [1] was 13.2%; in assay [2], -6.45%; in assay [3] it was -1.7%; in assay [4], -10.6%; in assay [5] it was 9.3%; in assay [6] it was -3.2%.
As to `CCCCNc1ncnc2c1cnn2C`, the growth inhibition was -3.2% in assay [1]; 18.9% in assay [2]; -28.2% in assay [3]; -11.9% in assay [4]; -7.1% in assay [5]; -4.3% in assay [6].
As for `CN(C)Cc1ccc2ccccc2c1`, the growth inhibition in assay [1] was 0.2%; in assay [2] it was 7.1%; in assay [3] it was 9.95%; in assay [4] it was -39.1%; in assay [5], 6.85%; in assay [6], -14.3%.
Take `C/C=C(/C)C(=O)O[C@H]1C(C)=C[C@]23C(=O)[C@@H](C=C(COC(C)=O)[C@@H](O)[C@]12O)[C@H]1[C@@H](C[C@H]3C)[C@@]1(C)OC(=O)/C(C)=C\C`: the growth inhibition in assay [1] was 58.7%; in assay [2], 60.4%; in assay [3] it was 60.6%; in assay [4] it was 76.3% (active); in assay [5], 56.8%; in assay [6], 59.2%.
Regarding `Cc1cc(=O)oc2c(C)c(O)ccc12`, the growth inhibition in assay [1] is 0%; in assay [2] it was -16.5%; in assay [3], -3.15%; in assay [4], 13.7%; in assay [5], -16.6%; in assay [6], 16.4%.
Consider `Cc1ccc(S(=O)(=O)NN=C2CC3C4CCC5C4CC3C25)cc1` (stereo not given), for which the growth inhibition in assay [1] was 21.9%; in assay [2], -4.5%; in assay [3], 15.9%; in assay [4] it was 12%; in assay [5], -13.5%; in assay [6], 7.1%.
In the case of `CCOC(=O)c1[nH]cc(C)c1-c1c[nH]c2ccccc12`, the growth inhibition was 31% in assay [1]; 27.6% in assay [2]; 20.4% in assay [3]; 19.7% in assay [4]; -4.05% in assay [5]; 41.2% in assay [6].
In the case of `O=C(/C=C(\N=P(c1ccccc1)(c1ccccc1)c1ccccc1)C(F)(F)C(F)(F)C(F)(F)C(F)(F)C(F)(F)C(F)(F)C(F)(F)F)c1ccccc1`, the growth inhibition was -16.1% in assay [1]; -13.2% in assay [2]; -17.3% in assay [3]; 0.65% in assay [4]; 14.2% in assay [5]; -3% in assay [6].
As for `Fc1cc(F)c2c(c1)Nc1cc(F)cc(F)c1S2`, the growth inhibition in assay [1] is 27.5%; in assay [2], 21.6%; in assay [3], 4.75%; in assay [4] it was -13.6%; in assay [5] it was 22.9%; in assay [6], 12.7%.
With `O=C1OC(Cl)C=C1c1ccccc1` (stereo not given), the growth inhibition in assay [1] is 5.2%; in assay [2], -7.35%; in assay [3] it was -4.35%; in assay [4], -36.5%; in assay [5], -23.5%; in assay [6], 0.65%.
`Cc1cc2c(cc1C)C(C)(C)c1c(nc(N)[nH]c1=O)N2C`: the growth inhibition is 3.7% in assay [1]; -1.1% in assay [2]; 20.5% in assay [3]; -15.7% in assay [4]; -0.45% in assay [5]; 1.7% in assay [6].

(Values after PubChem BioAssay (NCI).)
